Results on 21 compounds are retold here after PubChem BioAssay.

A number with no mark means an inactive call. For some assays here: Potency and affinity values are given separately. Active and inactive are the calls of the source. Unless noted, no rule for the calls is given here.

A short description of assay [1]: antimalarial activity against Dd2 strain (AID 2302;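 active = growth inhibition above 50% at the single 2 µM test dose, taken to imply half-maximal potency below 2 µM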;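 also: 0% = DMSO untreated growth and 100% = chloroquine plus artemisinin killed control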). Particulars: P. falciparum Dd2 in RBCs, LDH growth readout, 72 h; at 2 µM; hits give high values.
For assay [2], the target named is L-lactate dehydrogenase (Plasmodium falciparum (isolate CDC / Honduras)) (UniProt Q27743). In words: PfLDH activity inhibition – cell lysate, 3D7 strain, counter-screen for P. falciparum growth inhibition project (AID 2304).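 Also: 0% = vehicle and 100% = reference inhibitor.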 Particulars: P. falciparum 3D7 crude extract, LDH APAD/NBT absorbance; at 2 µM; hits give high values. Background: The purpose of a counterscreen is to sort out artefacts and off-target activity.
L-lactate dehydrogenase (Plasmodium falciparum (isolate CDC / Honduras)), sequence (Q27743 whole entry, looked up): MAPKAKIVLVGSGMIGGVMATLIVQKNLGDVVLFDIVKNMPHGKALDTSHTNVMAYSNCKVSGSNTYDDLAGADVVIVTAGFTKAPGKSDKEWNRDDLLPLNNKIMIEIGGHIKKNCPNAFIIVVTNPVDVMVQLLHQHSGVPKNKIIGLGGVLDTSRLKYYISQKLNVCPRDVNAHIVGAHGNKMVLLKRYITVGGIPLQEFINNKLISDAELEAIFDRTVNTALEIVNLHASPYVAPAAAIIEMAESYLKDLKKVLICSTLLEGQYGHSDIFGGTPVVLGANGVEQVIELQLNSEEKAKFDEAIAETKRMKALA

Assay [3] can be described thus: inhibition of 3D7 malaria parasite growth – strain 3D7 (AID 2306).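 Also: 0% = DMSO wells and 100% = chloroquine plus artemisinin control wells.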 The settings on record: P. falciparum 3D7 erythrocytic growth, LDH absorbance, 72 h; at 2 µM; hits give high values.
Assay [4] deals with Calcium-dependent protein kinase 1 (Plasmodium falciparum (isolate 3D7)) (UniProt P62344). The assay can be described thus: PfCDPK1 kinase inhibitors, biochemical, TCAMS library (AID 1159585; cut-off not given, nearly all actives have IC50 up to about 0.98 µM;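 also: inhibitors leave more ATP so luminescence rises with inhibition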). Particulars: recombinant PfCDPK1, Kinase-Glo ATP depletion luminescence.
Calcium-dependent protein kinase 1 (Plasmodium falciparum (isolate 3D7)), sequence (P62344 whole entry, looked up): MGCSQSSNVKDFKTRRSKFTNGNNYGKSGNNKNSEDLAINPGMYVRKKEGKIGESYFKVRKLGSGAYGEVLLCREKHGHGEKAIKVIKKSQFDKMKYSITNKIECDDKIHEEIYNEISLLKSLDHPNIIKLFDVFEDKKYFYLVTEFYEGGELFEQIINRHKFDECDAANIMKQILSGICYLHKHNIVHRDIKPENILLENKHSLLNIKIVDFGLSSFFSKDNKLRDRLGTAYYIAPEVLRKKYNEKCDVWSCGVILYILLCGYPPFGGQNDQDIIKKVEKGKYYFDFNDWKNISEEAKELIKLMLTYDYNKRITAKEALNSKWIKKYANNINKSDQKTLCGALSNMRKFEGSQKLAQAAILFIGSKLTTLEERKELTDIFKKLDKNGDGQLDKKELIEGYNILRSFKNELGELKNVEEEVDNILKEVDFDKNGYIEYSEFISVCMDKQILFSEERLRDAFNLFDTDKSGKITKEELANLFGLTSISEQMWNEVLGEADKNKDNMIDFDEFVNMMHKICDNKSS
In assay [5] the target is Plasmodium falciparum protein kinase 6 (PK6, PF3D7_1337100) (UniProt Q8IDW1). In words: PfPK6 kinase inhibitors, biochemical, TCAMS library (AID 1159586). Particulars: recombinant PfPK6, Kinase-Glo ATP depletion luminescence. (Kinase-Glo measures the ATP left after a reaction by luminescence.)
Plasmodium falciparum protein kinase 6 (PK6, PF3D7_1337100), sequence (Q8IDW1 1-305): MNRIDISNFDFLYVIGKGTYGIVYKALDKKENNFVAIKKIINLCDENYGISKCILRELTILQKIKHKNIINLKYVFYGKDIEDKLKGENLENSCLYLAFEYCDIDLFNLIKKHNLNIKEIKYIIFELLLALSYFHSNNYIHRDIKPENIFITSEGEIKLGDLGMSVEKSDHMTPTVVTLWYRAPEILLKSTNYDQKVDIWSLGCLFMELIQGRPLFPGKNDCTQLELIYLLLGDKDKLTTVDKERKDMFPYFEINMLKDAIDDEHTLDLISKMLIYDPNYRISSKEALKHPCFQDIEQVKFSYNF
The target of assay [6] is Protein kinase 7 (PK7), Plasmodium falciparum 3D7 (PF3D7_0213400) (UniProt Q7YTF7). In words: inhibition of Plasmodium PK7 catalytic activity – biochemical, TCAMS antimalarial set, Kinase-Glo luminescence (AID 1159587). The settings on record: recombinant PfPK7, Kinase-Glo ATP depletion luminescence.
Protein kinase 7 (PK7), Plasmodium falciparum 3D7 (PF3D7_0213400), sequence (Q7YTF7 1-343): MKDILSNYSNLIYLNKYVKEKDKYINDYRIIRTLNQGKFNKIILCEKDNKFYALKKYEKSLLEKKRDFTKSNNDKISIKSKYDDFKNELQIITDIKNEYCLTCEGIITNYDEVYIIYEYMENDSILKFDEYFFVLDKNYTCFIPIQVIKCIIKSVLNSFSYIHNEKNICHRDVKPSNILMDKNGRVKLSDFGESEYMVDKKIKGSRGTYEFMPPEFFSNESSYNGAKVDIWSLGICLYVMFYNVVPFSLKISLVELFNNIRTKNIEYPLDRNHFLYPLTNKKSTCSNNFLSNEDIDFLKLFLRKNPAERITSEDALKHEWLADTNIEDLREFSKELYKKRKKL
In assay [7] the target is Calcium-dependent protein kinase 4 (Plasmodium falciparum (isolate 3D7)) (UniProt Q8IBS5). The assay can be described thus: PfCDPK4 kinase inhibitors, biochemical, TCAMS library (AID 1159588; cut-off not given, nearly all actives have IC50 up to about 0.91 µM). Particulars: recombinant PfCDPK4, Kinase-Glo ATP depletion luminescence.
Calcium-dependent protein kinase 4 (Plasmodium falciparum (isolate 3D7)), sequence (Q8IBS5 whole entry, looked up): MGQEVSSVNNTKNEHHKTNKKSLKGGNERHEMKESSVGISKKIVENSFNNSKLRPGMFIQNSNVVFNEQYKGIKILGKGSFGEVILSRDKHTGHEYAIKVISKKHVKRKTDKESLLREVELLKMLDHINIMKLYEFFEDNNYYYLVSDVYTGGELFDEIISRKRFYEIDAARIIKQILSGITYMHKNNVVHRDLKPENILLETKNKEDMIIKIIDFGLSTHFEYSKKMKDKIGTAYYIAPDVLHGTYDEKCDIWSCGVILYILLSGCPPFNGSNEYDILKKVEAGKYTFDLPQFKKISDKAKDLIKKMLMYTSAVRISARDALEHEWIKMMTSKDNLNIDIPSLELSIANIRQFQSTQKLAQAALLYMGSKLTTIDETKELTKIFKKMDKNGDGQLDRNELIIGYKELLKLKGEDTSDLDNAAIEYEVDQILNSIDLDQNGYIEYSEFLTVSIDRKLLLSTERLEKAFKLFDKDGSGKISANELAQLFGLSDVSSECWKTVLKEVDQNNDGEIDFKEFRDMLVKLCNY
The nature of assay [8]: human hepatoma cell viability loss – ATP luminescence, cytotoxicity control for P. falciparum antimalarial project, primary screen (AID 2303;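 active = inhibition above 50%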;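 also: 0% = DMSO wells and 100% = digitonin-killed cells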). Particulars: HepG2 viability, 24-48 h, at 10 µM, hits give high values.

What is called inhibition is the drop in the measured response relative to a control, in per cent. Consider `Cc1c(C(C)(C)C)ccc2nc(N)nc(N)c12`, for which the figures for the growth inhibition in assay [1] and in assay [3] were -2% and 89% (active), respectively. The inhibition in assay [2] was -1%. Besides, the outcome in assay [4], in assay [5], in assay [6] and in assay [7] was inactive.

Regarding `C=CC[C@H](C[C@H](O)[C@H](Cc1ccccc1)NC(=O)c1nn(-c2ccccc2)nc1C)C(=O)NC1CCCCC1`, the results for the growth inhibition in assay [1] and in assay [3] were 3% and 94% (active), respectively. Further, the figures for the inhibition in assay [8] and in assay [2] were 6% and 5%, respectively. The result in assay [4], in assay [5], in assay [6] and in assay [7] was inactive.

For the compound `CCN1CCc2c1cc(C(=O)N[C@@H](Cc1ccccc1)[C@H](O)CNC(C)(C)c1cccc(C(F)(F)F)c1)cc2N1CCCCS1(=O)=O`, the values for the growth inhibition in assay [1] and in assay [3] were 99% (active) and 100% (active), respectively. In addition, the inhibition was 6% in assay [8] and -1% in assay [2]. Moreover, the result in assay [4], in assay [5], in assay [6] and in assay [7] was inactive.

For the compound `CCOC(=O)N1CCN(CCCCCNc2cc(C)nc(/N=C(\N)Nc3ccc(Cl)cc3)n2)CC1`, the results for the growth inhibition in assay [1] and in assay [3] were 0% and 101% (active), respectively. Further, the inhibition in assay [2] was -1%. Besides, the outcome in assay [4], in assay [5], in assay [6] and in assay [7] was inactive.

In the case of `O=C(NCCc1ccccc1F)c1cc(Br)cc(N2CCN(c3ccncc3)CC2)c1`, the values for the growth inhibition in assay [1] and in assay [3] were 67% (active) and 97% (active), respectively. Besides, the results for the inhibition in assay [8] and in assay [2] were 29% and -2%, respectively. The result in assay [4], in assay [5], in assay [6] and in assay [7] was inactive.

On to `CS(=O)(=O)c1ccc2c(c1)CCN(CCC1CCC(NC(=O)C(=Cc3cccc(C#N)c3)c3ccc(-c4ccccc4)cc3)CC1)CC2` (stereo unspecified), for which the growth inhibition was 13% in assay [1] and 99% (active) in assay [3]. The inhibition in assay [8] was 24%; in assay [2] it was -6%. Further, the result in assay [4], in assay [5], in assay [6] and in assay [7] was inactive.

For the compound `CCN(CC)c1ccc2nc(N)nc(N)c2c1`, the values for the growth inhibition in assay [1] and in assay [3] were -2% and 93% (active), respectively. In addition, the inhibition in assay [2] is 2%. In addition, the result in assay [4], in assay [5], in assay [6] and in assay [7] was inactive.

`CN1CCN(c2ccc3nc(-c4ccc5nc(-c6ccc([N+](=O)[O-])c(N)c6)[nH]c5c4)[nH]c3c2)CC1`: the growth inhibition in assay [1] was 101% (active); in assay [3], 100% (active). Besides, the inhibition in assay [2] is -7%. For the same compound, the result in assay [4], in assay [5], in assay [6] and in assay [7] was inactive.

Consider `CCCCCCCN(Cc1ccc(OC(C)(C)C(=O)OCC)cc1)C(=O)Cc1ccc(F)cc1F`, for which the results for the growth inhibition in assay [1] and in assay [3] were 95% (active) and 93% (active), respectively. In assay [2], the inhibition was -3%. Moreover, the outcome in assay [4], in assay [5], in assay [6] and in assay [7] was inactive.

`CCCCOC(=O)[C@H](CCC)NC(=O)c1ccc(NS(=O)(=O)c2ccc3nc(N)[nH]c(=O)c3c2)cc1`: the figures for the growth inhibition in assay [1] and in assay [3] were 3% and 99% (active), respectively. The inhibition in assay [8] was 66% (active); in assay [2], -1%. Besides, the result in assay [4], in assay [5], in assay [6] and in assay [7] was inactive.

`COC(=O)Cn1c(C2CCN(CC3CCC(NC(=O)/C=C/c4ccc(Cl)c(Cl)c4)CC3)CC2)nc2ccccc21` (stereo unspecified): the growth inhibition was 17% in assay [1] and 95% (active) in assay [3]. Besides, the inhibition in assay [8] was 12%; in assay [2], 4%. The result in assay [4], in assay [5], in assay [6] and in assay [7] was inactive.

Take `Cc1c(Cc2ccc(C(C)C)cc2)cnc2nc(N)nc(N)c12`: the growth inhibition in assay [1] was -3%; in assay [3], 97% (active). The inhibition in assay [2] was 6%. Besides, the outcome in assay [4], in assay [5], in assay [6] and in assay [7] was inactive.

With `Cc1cc(N2CCCC2)nc(Nc2ccc(NC(=O)C3CCCC3)cc2)n1`, the figures for the growth inhibition in assay [1] and in assay [3] were 81% (active) and 102% (active), respectively. Further, the inhibition is 27% in assay [8] and 1% in assay [2]. The outcome in assay [4], in assay [5], in assay [6] and in assay [7] was inactive.

With `CCCCc1cc(Cc2cnc(N)nc2N)cc(OC)c1OC`, the figures for the growth inhibition in assay [1] and in assay [3] were -1% and 86% (active), respectively. The inhibition in assay [2] was 3%. Besides, the outcome in assay [4], in assay [5], in assay [6] and in assay [7] was inactive.

Take `CC(C)(CNC(=O)[C@@H]1CCCN(CCOc2ccc(F)c(F)c2)C1)c1nc(-c2ccc(Cl)c(O)c2)c(-c2ccncc2)[nH]1`: the growth inhibition in assay [1] is 77% (active); in assay [3], 101% (active). Further, the inhibition in assay [8] is 72% (active); in assay [2] it was -1%. Also, the result in assay [4], in assay [5], in assay [6] and in assay [7] was inactive.

Regarding `CCOc1cc(C)ccc1C1CCN(CCCCNC(=O)c2cnc(-c3ccc(C(F)(F)F)cc3)[nH]2)CC1`, the growth inhibition in assay [1] is 97% (active); in assay [3] it was 95% (active). The inhibition in assay [8] was 16%; in assay [2], 2%. The outcome in assay [4], in assay [5], in assay [6] and in assay [7] was inactive.

Consider `CCOC(=O)C(NC(=O)Cc1ccccc1)C(C)C` (stereo unspecified), for which the growth inhibition was 98% (active) in assay [1] and 96% (active) in assay [3]. In addition, the values for the inhibition in assay [8] and in assay [2] were 39% and 4%, respectively. The result in assay [4], in assay [5], in assay [6] and in assay [7] was inactive.

In the case of `Oc1ccc(CN2CCC(NCc3cccc(C(F)(F)F)c3)CC2)cc1`, the results for the growth inhibition in assay [1] and in assay [3] were 64% (active) and 101% (active), respectively. The inhibition in assay [8] was 10%; in assay [2] it was 5%. In addition, the result in assay [4], in assay [5], in assay [6] and in assay [7] was inactive.

In the case of `COc1ccc(CN2CCC(CNCCc3c(Cl)cccc3Cl)CC2)cc1`, the values for the growth inhibition in assay [1] and in assay [3] were 69% (active) and 98% (active), respectively. The inhibition was 45% in assay [8] and -11% in assay [2]. The result in assay [4], in assay [5], in assay [6] and in assay [7] was inactive.

With `O=C(Nc1ccc(-c2ccc(-c3nc4ccc(C(F)(F)F)cc4[nH]3)s2)cc1)c1ccoc1`, the growth inhibition in assay [1] is 54% (active); in assay [3], 94% (active). The values for the inhibition in assay [8] and in assay [2] were 9% and 3%, respectively. Besides, the result in assay [4], in assay [5], in assay [6] and in assay [7] was inactive.

Regarding `O=C(Nc1ccc(-c2nc3ccc(NC(=O)c4ccc(Br)cc4)cc3[nH]2)cc1)c1ccc(Br)cc1`, the growth inhibition is 4% in assay [1] and 98% (active) in assay [3]. The values for the inhibition in assay [8] and in assay [2] were 40% and 3%, respectively. Also, the result in assay [4], in assay [5], in assay [6] and in assay [7] was inactive.
